Measured values published in PubChem BioAssay (Tox21).
Records with an inconclusive call do not appear. Values without a mark were called inactive. Calls of active or inactive are those of the source. Unless noted, the call rests on the fitted dose curve.

Experiment: qHTS assay to identify small molecule agonists of the hypoxia (HIF-1) signaling pathway - cell viability counter screen (AID 1224844); further: nearly all actives have a fitted effect of over 50% in size; further: potency means the concentration at half of the fitted maximal effect
Details: HRE-bla ME-180 viability, CellTiter-Glo luminescence, 17 h; series mostly up to 76.8 µM; activity change, negative = cytotoxicity: at the top concentration
Method in brief: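 Cytotoxicity measured by CellTiter-Glo ATP luminescence in the wells also read for beta-lactamase signal. Cells were HRE-bla ME-180 (2,000/well, 0.5% dialyzed FBS), exposed to compounds for 17 h at 37C.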
On the % scale 0 is the no-effect control and ±100 the full control effect.

SMILES | activity change, negative = cytotoxicity [%] | Potency
CCOP(=S)(OCC)SC(CCl)N1C(=O)c2ccccc2C1=O (stereo not given) | 0.106 | 
ClC1=C(Cl)[C@]2(Cl)[C@H]3[C@H]([C@@H]4C=C[C@H]3C4)[C@@]1(Cl)C2(Cl)Cl |  | 43.6 µM (active)
[O]=[Cr][O][Cr]=[O] | 6.01 | 
O=Cc1ccccc1 | 3.81 | 
Cc1ccc(C)c2ccccc12 | 5.39 | 
CCNc1nc(NC(C)C(C)C)nc(SC)n1 (stereo not given) | 14.9 | 

Experiment: qHTS assay to identify small molecule agonists of H2AX (AID 1224845; active means well fitted activation curve with a large enough effect in the signal ratio in the repeat runs, not every such curve was filed as active; the % refers to the signal ratio; further: potency means the concentration at half of the fitted maximal effect)
Details: CHO-K1 phospho-H2AX Ser139 HTRF, 3 h; series mostly up to 154 µM; activation (H2AX phosphorylation): at the top concentration
Method in brief: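 Wild-type CHO-K1 cells, plated overnight, exposed 3hr at 37C to 15 concentrations (0.76% DMSO final). Lysed, then HTRF anti-pH2AX (S139) cryptate and anti-H2AX-d2 antibodies, 24 hr room temperature; 665/620 nm emission read.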

SMILES | activation (H2AX phosphorylation) | Potency
Brc1ccc(Oc2ccc(Br)cc2Br)c(Br)c1 | 0.488% | 
CSC(=O)c1c(C(F)F)nc(C(F)(F)F)c(C(=O)SC)c1CC(C)C | -4.37% | 
Oc1cc(Cl)cc(Cl)c1 | 0.405% | 
CC(C)[C@@H](Nc1ccc(C(F)(F)F)cc1Cl)C(=O)OC(C#N)c1cccc(Oc2ccccc2)c1 (stereo not given in full) | -2.95% | 
Cc1ccc([N+](=O)[O-])[c]2c1[O][Hg]2 |  | 0.695 µM (active)
C[C@]12CC[C@H]3[C@@H](CCC4=CC(=O)CC[C@@H]43)[C@@H]1CC[C@@H]2OC(=O)CCc1ccco1 | -0.363% [at 70.9 µM] | 
CNC(=O)O/N=C(\C)C(C)S(C)(=O)=O (stereo not given) | 2.53% [at 1.46 mM] | 
CC1(C)[C@H](/C=C2\CCSC2=O)[C@@H]1C(=O)OCc1coc(Cc2ccccc2)c1 | -3.42% | 
N#CSCc1ccccc1 | 0.8% | 
c1csc(-c2ccc(-c3cccs3)s2)c1 | 0.267% | 
COP(=S)(NC(C)C)Oc1ccc(C)cc1[N+](=O)[O-] (stereo not given) | -1.93% | 
CCC1(CC)C(=O)N=C(O)NC1=O | -1.21% | 
CCOC(=O)CCN(SN(C)C(=O)Oc1cccc2c1OC(C)(C)C2)C(C)C | 1.3% | 
COc1nc(C)nc(NC(=O)NS(=O)(=O)c2ccccc2Cl)n1 | -0.249% | 
c1ccc2nc(N3CCNCC3)ccc2c1 | -4.05% [at 70.9 µM] | 
CCCCC(CC)COC(=O)OOC(C)(C)C (stereo not given) | -1.95% | 
CCOP(=S)(OCC)Oc1cc(C)nc(N(CC)CC)n1 | -2.88% | 
CC1CCCC1 | 2.32% | 
COc1ccc2c(c1OC)C(=O)O[C@@H]2[C@H]1c2cc3c(cc2CCN1C)OCO3 | -2.77% | 
CN/C(=N\[N+](=O)[O-])NCc1cnc(Cl)s1 | -0.0374% | 
CCOC(=O)Cc1ccccc1 | 0.313% | 
CNC(=O)Oc1cc(C)cc(C(C)C)c1 | 3.13% | 
[O]=[Cr][O][Cr]=[O] | -1.32% | 
O=Cc1ccccc1 | 1.83% | 

Experiment: qHTS assay to identify small molecule agonists of the hypoxia (HIF-1) signaling pathway (AID 1224846; active means well fitted activation curve with a large enough effect in the signal ratio in the repeat runs, not every such curve was filed as active; the % refers to the signal ratio)
Details: HRE-bla ME-180 cells, beta-lactamase ratio, 17 h; series mostly up to 76.8 µM; activation: at the top concentration
Method in brief: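 Compounds added to ME-180 cells carrying hypoxia-response-element beta-lactamase reporter (0.5% dialyzed FBS, 5 h preplating), 17 h at 37C; agonist activity detected by CCF4-AM B/G FRET read-out.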

SMILES | activation
Oc1cc(Cl)cc(Cl)c1 | 1.99%
CNC(C)(C)Cc1ccccc1 | -1.41% [at 35.5 µM]
CC(C)N(C(=O)SC/C(Cl)=C/Cl)C(C)C | 0.146%
CNC(=O)O/N=C(\C)C(C)S(C)(=O)=O (stereo not given) | -2.84% [at 725 µM]
CN(C)c1ccc(N)cc1 | 2.09%
COP(=S)(NC(C)C)Oc1ccc(C)cc1[N+](=O)[O-] (stereo not given) | 1.68%
CCC1(CC)C(=O)N=C(O)NC1=O | -0.7%
CC(=O)C(Cl)C(=O)N(C)C (stereo not given) | -0.939%
COc1nc(C)nc(NC(=O)NS(=O)(=O)c2ccccc2Cl)n1 | -1.03%
CCCCC(CC)COC(=O)OOC(C)(C)C (stereo not given) | 2.78%
CCOP(=S)(OCC)Oc1cc(C)nc(N(CC)CC)n1 | 1.78%
CC1CCCC1 | -0.415%
CN/C(=N\[N+](=O)[O-])NCc1cnc(Cl)s1 | 2.73%
CNC(=O)Oc1cc(C)cc(C(C)C)c1 | 0.034%
O=c1c2ccccc2c(=O)c2c1cc(Cl)c1[nH]c3c([nH]c12)c(Cl)cc1c(=O)c2ccccc2c(=O)c13 | -1.79%
CCOP(=S)(OCC)SC(CCl)N1C(=O)c2ccccc2C1=O (stereo not given) | 2.55%
[O]=[Cr][O][Cr]=[O] | 0.101%
O=Cc1ccccc1 | 1.07%
Cc1ccc(C)c2ccccc12 | 0.0883%
CCNc1nc(NC(C)C(C)C)nc(SC)n1 (stereo not given) | 0.588%

Experiment: qHTS assay to identify small molecule agonists of H2AX - cell viability counter screen (AID 1224847); further: nearly all actives have a fitted effect of over 30% in size; further: potency means the concentration at half of the fitted maximal effect; on activity change, negative = cytotoxicity: top concentration of the series differs between compounds
Details: CHO-K1 viability, CellTiter-Glo luminescence, 3 h; series mostly up to 154 µM; activity change, negative = cytotoxicity: at the top concentration
Method in brief: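 Counter-screen for viability: CellTiter-Glo ATP luminescence read after 3 h compound treatment (15-point titration, 0.76% DMSO final) of CHO-K1 cells at 37C, with 30 min room-temperature reagent incubation.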

SMILES | Potency | activity change, negative = cytotoxicity
Brc1ccc(Oc2ccc(Br)cc2Br)c(Br)c1 | 113 µM (active) | 
CC[C@H](C)[C@H]1O[C@]2(C=C[C@@H]1C)C[C@@H]1C[C@@H](C/C=C(\C)[C@@H](O[C@H]3C[C@H](OC)[C@@H](O[C@H]4C[C@H](OC)[C@@H](NC)[C@H](C)O4)[C@H](C)O3)[C@@H](C)/C=C/C=C3\CO[C@@H]4[C@H](O)C(C)=C[C@@H](C(=O)O1)[C@]34O)O2 | 16 µM (active) | 
CSC(=O)c1c(C(F)F)nc(C(F)(F)F)c(C(=O)SC)c1CC(C)C |  | -3.83%
Oc1cc(Cl)cc(Cl)c1 | 90.7 µM (active) | 
CNC(C)(C)Cc1ccccc1 |  | 0.947% [at 70.9 µM]
CNC(=O)O/N=C(\C)C(C)S(C)(=O)=O (stereo not given) |  | -3.14% [at 1.46 mM]
Fc1ccc(C(OCCN2CCN(CCCc3ccccc3)CC2)c2ccc(F)cc2)cc1 | 55.2 µM (active) | 
CN(C)c1ccc(N)cc1 | 87.6 µM (active) | 
CC(C)C(Nc1ccc(C(F)(F)F)cc1Cl)C(=O)OC(C#N)c1cccc(Oc2ccccc2)c1 (stereo not given) |  | -5.58%
N#CSCc1ccccc1 |  | -2.34%
Cc1cccc(Cc2cnc[nH]2)c1C |  | -4.92% [at 70.9 µM]
c1csc(-c2ccc(-c3cccs3)s2)c1 |  | -11.7%
CCC1(CC)C(=O)N=C(O)NC1=O |  | 1.19%
CC(=O)C(Cl)C(=O)N(C)C (stereo not given) |  | 14.5%
COc1nc(C)nc(NC(=O)NS(=O)(=O)c2ccccc2Cl)n1 |  | 1.3%
c1ccc2nc(N3CCNCC3)ccc2c1 |  | 0.741% [at 70.9 µM]
CCCCC(CC)COC(=O)OOC(C)(C)C (stereo not given) |  | 3.18%
CCOP(=S)(OCC)Oc1cc(C)nc(N(CC)CC)n1 |  | -3.74%
CC1CCCC1 |  | 0.254%
COc1ccc2c(c1OC)C(=O)O[C@@H]2[C@H]1c2cc3c(cc2CCN1C)OCO3 |  | 0.852%
CN/C(=N\[N+](=O)[O-])NCc1cnc(Cl)s1 |  | -3.07%
CCOC(=O)Cc1ccccc1 |  | 1.59%
CCOP(=S)(OCC)SC(CCl)N1C(=O)c2ccccc2C1=O (stereo not given) |  | -4.42%
ClC1=C(Cl)[C@]2(Cl)[C@H]3[C@H]([C@@H]4C=C[C@H]3C4)[C@@]1(Cl)C2(Cl)Cl | 89.8 µM (active) | 
CCNc1nc(NC(C)C(C)C)nc(SC)n1 (stereo not given) |  | 1.53%
